Screening results as filed in PubChem BioAssay.
AddAB inh – growth inhibition of E. coli expressing H. pylori AddAB, primary screen, AddAB inhibitor project, absorbance; AID 435030, 2010; hit rate 0.29% among 330,000; inhibition, % at 11.9 µM; in the data active = inhibition above about 12%
AI-2 QS modul – Vibrio harveyi AI-2 quorum sensing modulators, primary screen, JMH597 strain, luminescence/OD600 ratio. activity change, % at 7.5 µM. Vibrio harveyi JMH597 AI-2 luminescence/OD600 ratio, 9 h; hits give low values; strain lacks LuxN and CqsS sensors; 0 = neutral-control median. hit rate 0.4% among 300,000. AID 2094, 2009; in the data active = activity change below about -75%, passing the limit was not always enough; inconclusive = no clear call, values can overlap the other calls;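 also: luminescence divided by OD600 gain over 9 h not by final OD600 alone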
phage Ecoli inh – growth loss of phage-infected E. coli, primary screen, RecBCD inhibitor project, absorbance, with phage, HTS; hit rate 0.26% among 360,000; AID 651602, 2012; inhibition, % at 11.9 µM; in the data active = inhibition above about 11%
E coli growth-1 – E. coli V3065 growth inhibition, primary screen, counter-screen for AddAB inhibitor project, absorbance, OD600; 18 h; inhibition, % at 11.9 µM; hit rate 0.27% among 330,000; AID 449728, 2010;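 active = inhibition above the campaign's mean inhibition across all tested compounds plus 3 SD, cut at about 9.9% in these data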;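 also: uninfected addAB+ strain grown without phage in ampicillin broth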
E coli growth-2 – E. coli growth inhibition, primary screen, OD600. Escherichia coli growth, 23 h; hits give low values. OD600 absorbance (concentration not given with the values). hit rate 0.21% among 330,000. AID 1053175, 2014;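 active = OD600 absorbance below the run mean of sample wells minus 3.6 SD, in any replicate, cut at about 0.56 in these data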
Tat export inh – E. coli Tat export inhibitors, primary screen, MC4100, TorA-mCherry reporter, fluorescence, single point; hit rate 0.036% among 340,000; inhibition, % at 10 µM; AID 488895, 2010;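 active = mean replicate inhibition at least 50% and at least half of replicates individually reaching 50%; inconclusive = only one of the two criteria met; inactive = neither criterion met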;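 also: exported cargo escapes ClpAP degradation while cytoplasmic cargo is degraded and loses fluorescence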
AddAB conf – growth loss of phage-infected E. coli expressing H. pylori AddAB, confirmation, AddAB inhibitor project, absorbance, E. coli V3065, T4 phage, triplicate; shares compounds with AddAB inh; OD; T4 phage with gene 2 nonsense mutations; inhibition, % at 11.9 µM; hit rate 64% among 880; AID 488942, 2010;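 active = mean inhibition above a set limit taken from the earlier primary screen, cut at about 13% in these data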;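 also: higher means less bacterial growth since AddAB block lets phage replicate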
RecBCD counter – growth loss of RecBCD+ E. coli with mutant T4 phage, counter-screen for AddAB inhibitor project, absorbance, V66 E. coli. shares compounds with AddAB inh. OD growth. inhibition, % at 11.9 µM. hit rate 73% among 880. AID 488955, 2010;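 active = mean inhibition above the mean of solvent-only control wells plus 3 SD, cut at about 4% in these data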;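 also: optical density read after an 18 h incubation at 37 °C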
bact viab count – bacterial viability inhibition counter-screen, confirmation, counter-screen for AddAB inhibitor project, absorbance; shares compounds with AddAB inh; absorbance (AddAB counterscreen); inhibition, % at 11.9 µM; hit rate 35% among 880; AID 488956, 2010; in the data active = inhibition above about 25%
A number is an active result; n = inactive; u = inconclusive; x = not tested or not shown. Rows were chosen to be rich in hits. Some 0.79% of all compounds tested hit in one or more screens of this group.

SMILES	AddAB inh	AI-2 QS modul	phage Ecoli inh	E coli growth-1	E coli growth-2	Tat export inh	AddAB conf	RecBCD counter	bact viab count
O=C(NC(=S)NNC(=O)c1ccccc1O)c1ccc(F)cc1	13	n	n	16	n	n	15	18	n
CC(=O)Oc1cc(O)c2c(=O)c(OC(C)=O)c(-c3ccc(OC(C)=O)c(OC(C)=O)c3)oc2c1	16.1	n	x	n	n	n	14.1	4.2	n
Cc1cc(SCC(=O)NN=Cc2cccnc2)nc2c(C)cccc12	x	x	x	x	n	x	x	x	x
CC1CCN(c2ccc(/C=N\Nc3nncn3N)cc2[N+](=O)[O-])CC1	14.5	x	n	n	x	n	n	n	n
CCC(=O)NC(c1ccccc1OC)c1ccc2cccnc2c1O (configuration not stated)	28.5	n	x	24.4	n	n	17.8	22.7	n
C=C1C(=O)OC2C(O)C(C)=CC(=O)C=C(C)CC(OC(=O)C(C)=CC)C12 (configuration not stated)	x	x	x	x	n	x	x	x	x
O=C1C2CCCN2C(c2ccc(F)c(F)c2)N1c1cccc(Cl)c1 (configuration not stated)	n	n	n	n	n	n	x	x	x
Cc1nccn1CC(=O)NN=Cc1c[nH]c2ccccc12	x	x	x	x	n	x	x	x	x
O=C(NC(=S)NNC(=O)c1ccccc1O)c1ccccc1	13	n	n	10	n	u	n	17	n
NCCCCC(N)c1nnc(C(CC(=O)O)NC(=O)C2CCNCC2)o1 (configuration not stated)	x	x	x	x	n	x	x	x	x
Cc1ccc(S(=O)(=O)NCc2ccc3[nH]c(C)cc3c2)cc1	n	n	n	n	n	n	x	x	x
COC(=O)c1cccc(NC(=O)CN2CCOCC2)c1	n	n	n	n	n	n	x	x	x
CC(=O)c1ccc(NC(=O)CCCCCn2nnc3ccccc3c2=O)cc1	n	n	n	n	n	n	x	x	x
O=C(N/N=C/c1cc(Br)cs1)c1c[nH]c2ccccc12	n	n	n	n	x	n	x	x	x
O=c1c(O)c(-c2ccc(O)c(O)c2)oc2cc(O)cc(O)c12	13	n	n	n	n	n	n	n	n
CC(C)CC(=O)Nc1ccccc1N1CCN(c2ccccc2)CC1	15	n	n	n	n	n	n	n	n
Cc1cc(C)n(CC(=O)NN=Cc2ccco2)n1	x	x	x	x	n	x	x	x	x
COc1ccc(-c2nc(-c3ccccn3)ncc2S(C)(=O)=O)cc1	n	n	n	n	n	n	x	x	x
CCN(Cc1ccccc1)C(=O)Cn1cc2c(n1)CCCC2	12	n	n	n	n	n	n	n	n
COC(=O)C1=COC(O)C2C(CO)=CCC12 (configuration not stated)	x	x	x	x	n	x	x	x	x
O=C(NNC(=O)C1CCN(S(=O)(=O)c2ccccc2C(F)(F)F)CC1)c1ccccc1O	14	n	n	n	n	n	13	8.8	n
O=C1C2CCCN2C(c2ccccc2)N1c1cccc(Cl)c1 (configuration not stated)	118.7	n	n	n	n	n	n	n	n
CCCC(=O)Nc1ccc(C(=O)N/N=C/c2ccc([N+](=O)[O-])o2)cc1	18	u	n	22	x	n	100	12	28
CCc1ccc(NC(=S)NCc2cccnc2)cc1	14.0	n	n	11.1	n	n	n	6.7	n
C=CCCCCCCCCC(=O)N1CCN(c2cc3c(cc2F)c(=O)c(C(=O)O)cn3CC)CC1	41	n	n	35	0.3	n	98	4.0	72
SMILES	AddAB inh	AI-2 QS modul	phage Ecoli inh	E coli growth-1	E coli growth-2	Tat export inh	AddAB conf	RecBCD counter	bact viab count
Cc1ccc(S(=O)(=O)NCCCNc2ccc([N+](=O)[O-])cc2)cc1	n	n	n	n	n	n	x	x	x
O=C(NC(=S)NNC(=O)c1ccccc1O)c1cccs1	13	n	n	n	n	n	22	20	n
CC(=NNC(=O)c1ccccc1OCc1ccc(F)cc1)c1ccccn1	x	x	x	x	n	x	x	x	x
Oc1ccc(N=Nc2c(O)ccc3ccccc23)cc1	13	n	n	13	n	n	60	n	n
N#CC1=C(N)OC2=C(C(=O)CC(c3ccccc3)C2)C1c1ccoc1 (configuration not stated)	n	n	n	n	n	n	x	x	x
CCOc1ccc(S(=O)(=O)n2cc(F)c(=O)[nH]c2=O)cc1[N+](=O)[O-]	23.6	u	n	17.1	n	n	n	n	n
CC(=NNC(=O)CSCc1ccc([N+](=O)[O-])cc1)c1ccccc1	x	x	x	x	n	x	x	x	x
O=C1NCCO1	100.2	x	n	101.4	x	n	n	n	n
S=C(NCCCc1ccccc1)Nc1ccc(Cl)cc1	12.3	n	n	n	n	n	n	11.6	n
CSc1cccc(NC(=O)CCNC(=O)c2ccco2)c1	n	n	n	n	n	n	x	x	x
COc1cc(C(=O)NCC(=O)NN=Cc2ccc(OC(=O)c3ccco3)cc2)cc(OC)c1OC	x	x	x	x	n	x	x	x	x
CC(CC(=O)NC1CCCCC1)=NNC(=O)Cc1ccc(-c2ccccc2)cc1	x	x	x	x	n	x	x	x	x
O=C(CCNC(=O)c1ccco1)Nc1cccc(Br)c1	14.3	n	n	n	n	n	n	n	n
O=C(O)c1cccc(NC(=S)NC(NC(=O)c2ccco2)C(Cl)(Cl)Cl)c1 (configuration not stated)	n	n	n	n	n	n	x	x	x
COC(=O)Nc1ccc(S(=O)(=O)Nc2ncccn2)cc1	n	n	n	n	n	n	x	x	x
CC1C(=O)N2CCCc3cc(S(=O)(=O)N(C)c4ccccc4)cc1c32 (configuration not stated)	44	n	n	23	n	n	n	n	n
CCOc1ccc(C(=O)Nc2ccc(N3CCN(C)CC3)cc2)cc1	n	n	n	n	n	n	x	x	x
CCOc1ccc(Cc2onc3c2C(=O)CCC3)cc1OCC	98.6	n	n	96.9	n	n	n	n	n
COc1ccc(-c2nn(CCC#N)cc2C=NO)cc1OC	x	x	x	x	n	x	x	x	x
C=CCN1c2ccccc2[C@]23CC(C(=O)OC)N(C(=O)C4CCC4)C2=NC(C(=O)OC)=C(C(=O)OC)C13 (some centres not stated)	x	x	x	x	n	x	x	x	x
NC(=O)NN=Cc1coc2ccc(O)cc2c1=O	x	x	x	x	n	x	x	x	x
Cc1cc(C(=O)N/N=C/c2ccc([N+](=O)[O-])o2)c(C)o1	13	n	n	n	x	n	98	7.9	n
COc1ccc2c(c1)OC(c1cccc(C(F)(F)F)c1)C(OC(=O)Nc1ccc(OC(F)F)cc1)C2=O (configuration not stated)	x	x	x	x	n	x	x	x	x
Cc1c(OC(C)C(=O)NCC(O)c2ccccc2)ccc2c3c(c(=O)oc12)CCC3 (configuration not stated)	34	n	n	28	n	n	n	n	n
